Bioassay records from PubChem BioAssay.
TRHR enhancer – allosterically enhances the human TRH receptor | P34981 | 360,000 tested, 0.66% active | TRHR cells, fluo-8 calcium fluorescence, EC20 TRH enhancement | enhancement, % at 2 µM | AID 493056; in the data active = enhancement above about 30%; note: 0% is about no effect
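Enhancer read-out: after compound pinning and an initial kinetic agonist-mode read, an EC20 of TRH (10 nM final) was injected and fluo-8 calcium signal (Ex 480/Em 530) followed at 1 s/cycle for 100 cycles in TRHR-expressing cells.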
D1 agonist – agonists of human D1 dopamine receptor. HEK293 T-REx D1 cells, calcium flux, agonist mode. activation, % at 2 µM. 360,000 tested, 1% active. AID 504660; note: 0% is about no effect
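Tetracycline-induced HEK293 TREx D1 cells, force-coupled to calcium signalling, were dye-loaded with a no-wash calcium kit. Compound was pin-added after a 10 s baseline. Fluorescence was read kinetically at 1 cycle/s for 180 s, with calcium rises flagged as agonism.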
TRHR ag – agonists of human TRH receptor. TRHR cells, calcium flux fluo-8, FDSS agonist mode. 360,000 tested, 0.18% active. activation, % at 2 µM; note: 0% is about no effect
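Steps: seed TRHR cells overnight; add fluo-8 no-wash Ca dye, RT 30 min–1.5 h; record 10 s baseline; pin-transfer compounds; monitor fluorescence 1 cycle/s for the agonist window. Calcium increases flag candidate agonists.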
D1 potentiator – enhances dopamine response at the human D1 receptor; P21728; HEK293 TREx D1 cells, calcium flux, dopamine EC20 potentiation; 360,000 tested, 0.036% active; potentiation, % at 10 µM; in the data active = potentiation above about 30%; note: 0% is about no effect
USP1 inh – USP1/UAF1 (human) deubiquitinase inhibition; 390,000 tested, 0.23% active; recombinant USP1/UAF1, Ub-Rhodamine cleavage fluorescence; O94782; Potency, µM (doses to about 57.1 µM), inactives show top-dose activity change, negative = inhibition, most hits filed as inhibitors; AID 743255; active = well fitted inhibition curve with a large enough effect; inconclusive = small, poorly fitted or top-dose-only effect; inactive = no such curve, though single readings can be large or run the other way; note: potency is the fitted concentration of half-maximal effect; % is set by controls: 0 for no effect and ±100 for the full control effect; nearly all actives have a fitted effect of over 60% in size
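1 nM enzyme complex + cpd, 15 min RT; start with Ub-Rho 150nM final; kinetic fluorescence ex 480/em 540, 6 reads q60 s. Buffer 50mM HEPES pH 7.8, 0.5mM EDTA, 0.1 mg/ml BSA, 1mM TCEP, 0.01% Tween-20.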
D1 antag – blocks dopamine activation of the human D1 receptor; P21728; activity change, negative = inhibition, % at 10 µM; 360,000 tested, 3.2% active; HEK293 TREx D1 cells, calcium flux, dopamine EC80; active compounds read low; in the data active = activity change below about -30%; note: % is set by controls: 0 for no effect and ±100 for the full control effect
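Tetracycline-induced HEK293 Trex D1 cells, force-coupled to calcium, dye-loaded; compounds added and read 180 s, then EC80 dopamine added and calcium flux tracked kinetically another 180 s.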
Active calls of the source: *; ? = inconclusive; / = no result shown. Rows were chosen to be rich in hits. Some 4.4% of all compounds tested hit in one or more screens of this group. Cut-off read from the data, not from the text of the source, unless noted: active = activation above about 30%; inactive = the rest.

SMILES	TRHR enhancer	D1 agonist	TRHR ag	D1 potentiator	USP1 inh	D1 antag
COc1ccccc1N1CCN(C(=O)c2cccc(S(=O)(=O)N3CCCCCC3)c2)CC1	0	3	0	-5	-23%	-42*
O=C(CN1CCC(C(=O)c2ccc(F)cc2)CC1)Nc1ccc(F)cc1	-9	7	0	-7	-1%	-7
CC(=O)Nc1cccc(C(=O)OCC(=O)NC2CCCCCCC2)c1	24	6	2	-5	-19%	-39*
COc1ccc(C2CCCN2C(=S)Nc2ccccc2C)cc1OC (configuration not stated)	0	5	0	-14	-23%	-8
O=C(c1ccc(NC(=S)NCc2ccc(Cl)cc2)cc1)N1CCCCC1	5	49*	-2	0	-25%	-18
C/C(=N\NC(=S)NCc1ccccc1)c1ccc(C#N)cc1	-1	0	1	-1	-22%	-33*
Cc1ccsc1/C=N/NC(=O)c1ccncc1	-1	3	0	2	-8%	5
O=C(COC(=O)COc1cccc(C(F)(F)F)c1)Nc1ccc(N2CCOCC2)cc1	-4	7	0	-9	-21%	-40*
CC(C)(C)NC(=O)C1N(c2cccnc2)C(=O)C2C(C(=O)Nc3ccccc3)C3(C)C=CC21O3 (configuration not stated)	2	2	1	0	-1%	9
COc1ccc(Nc2ncnc3c2cnn3-c2cc(Cl)ccc2C)cc1OC	0	-4	-1	-3	-4%	-6
Cc1cc(C)cc(OCC(=O)N2N=C(c3cccnc3)CC2(O)C(F)(F)F)c1 (configuration not stated)	6	6	0	-1	-10%	0
CCOc1ccc(C(=O)c2ccncc2)cc1	5	1	-1	-1	-9%	-5
Cc1cccc(C)c1NC(=O)COC(=O)Cc1ccsc1	0	3	0	-6	-13%	10
C=C(C)CN(CC)C(=O)COc1ccc(S(=O)(=O)Nc2ccc(OC)cc2)cc1	-19	52*	4	-7	-6%	-28
CCc1ccc(S(=O)(=O)c2nnn3c2nc(NCCC(C)C)c2cc(Cl)ccc23)cc1	4	0	0	-3	?	0
CC(C(O)c1ccc(O)cc1)N1CCC(Cc2ccccc2)CC1 (configuration not stated)	-5	7	0	-3	-8%	-50*
O=C(NCc1nnc(-c2cc3ccccc3[nH]2)o1)c1ccccc1	-5	3	0	-4	/	-11
CCCc1ccc(Oc2cn[nH]c2-c2ccc(O)c(C)c2O)cc1	10	33*	2	-11	-1%	-17
CCSc1nnc(NC(=O)C(C)Sc2nc3ccccc3[nH]2)s1 (configuration not stated)	36*	3	0	-3	-5%	10
O=C(Nc1ccc(F)cc1)[C@H](CSCc1ccccc1)N1Cc2ccccc2C1=O	-5	4	1	-2	-16%	4
C#CCOCCOCCOCCNc1nc(N2CCN(C(=O)CCCCCCCCCCNC(=O)[C@H]([C@@H](C)CC)n3cc(CCCCCN)nn3)CC2)nc(N2CCN(C(=O)CCCCCCCCCCNC(=O)[C@H](CCCCN)n3cc(CCCC(=O)O)nn3)CC2)n1	0	35*	2	26	-15%	60
CC1CCCC(C)N1CC(O)COC1CCC(C(C)(C)C)CC1 (configuration not stated)	-7	31*	6	-8	6%	25
CCNc1ccc(S(=O)(=O)C(F)(F)F)cc1NC(=O)C12CCC(CC1)C2	-3	7	1	0	-10%	-6
O=C(CSCc1ccccc1F)NCc1ccc(F)cc1	7	2	-1	0	?	-35*
COc1ccc(S(=O)(=O)N(CC(=O)NCCSCc2ccccc2)c2ccc(C)cc2)cc1	-11	32*	6	2	-10%	-16
Cc1c(S(=O)(=O)Nc2ccc(Br)cc2)c(=O)n(C)c(=O)n1C	35*	3	0	3	-21%	12
